High-throughput results (PubChem BioAssay)
APOBEC3G inh – APOBEC3G DNA deaminase inhibitors, primary screen, biochemical, fluorescence, single-stranded DNA substrate, uHTS | inhibition, % at 20 µM | 0.28% of 330,000 active | recombinant A3G, ssDNA deamination FAM/TAMRA fluorescence | DNA dC->dU-editing enzyme APOBEC-3G (Homo sapiens), Q9HC16;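 active means inhibition of at least 40% at 20 µM, with no more than 30% in the related APOBEC3A deaminase screen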;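 further: plate controls were DMSO wells with A3G for no effect and wells lacking A3G enzyme for full effect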
NALP1 yeast inh – NALP1 inflammasome inhibitors in reconstituted yeast, colorimetric, S. cerevisiae, triplicate retest; S. cerevisiae NALP1/ASC/caspase-1 growth, X-gal OD620, 72 h; inhibition, % at 10 µM; 0.61% of 280,000 active; AID 2071, 2009; in the data active means inhibition mostly above about 24%, no sharp cut-off; inactive means mostly below about 32%
sPLA2-III inh – human group III sPLA2 inhibitors, primary screen, biochemical, QFRET, BODIPY PC-A2 liposome substrate; inhibition, % at 12.2 µM; 0.56% of 370,000 active; QFRET BODIPY PC-A2 liposome hydrolysis, fluorescence; Group 3 secretory phospholipase A2 (Homo sapiens), Q9NZ20; AID 743126, 2013;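 active means inhibition above mean plus 3 SD of compounds lying within the high and low control bounds, cut at about 19% in these data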;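 further: 0% = median of test compound wells and 100% = no enzyme DMSO wells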
CTSL1 counter – Fasciola hepatica cathepsin L1 inhibitors, primary screen, counter-screen for PFM18AAP inhibitor project, biochemical, QFRET, fluorogenic peptide substrate | recombinant F. hepatica cathepsin L1, Z-Leu-Arg-MCA fluorescence | inhibition, % at 5.96 µM | 0.49% of 300,000 active;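 active means inhibition above the mean of all tested compounds plus 3 SD, set per screening campaign, cut at about 17% in these data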;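 further: 0% = plate median of test compound wells and 100% = 1 µM Z-Phe-Ala-diazomethylketone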
APOBEC3A inh – APOBEC3A ssDNA deaminase inhibitors, primary screen, selectivity assay for APOBEC3G inhibitor project, biochemical, FAM/TAMRA oligo cleavage fluorescence | DNA dC->dU-editing enzyme APOBEC-3A (Homo sapiens), P31941 | recombinant A3A, FAM/TAMRA ssDNA deamination fluorescence | inhibition, % at 20 µM | 0.41% of 330,000 active | AID 493011, 2011;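 active means at least 40% inhibition at 20 µM here, with at most 30% in a related deaminase screen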;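 further: plate controls were A3A with DMSO for no effect and wells lacking A3A enzyme for full effect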
Target sequence (P31941 whole entry, looked up): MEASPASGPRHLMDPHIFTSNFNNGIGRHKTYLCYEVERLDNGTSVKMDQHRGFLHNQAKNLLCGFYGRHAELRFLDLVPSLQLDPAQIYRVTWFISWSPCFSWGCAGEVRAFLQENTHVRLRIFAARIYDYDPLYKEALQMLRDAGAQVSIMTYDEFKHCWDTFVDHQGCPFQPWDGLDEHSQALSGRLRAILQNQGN
APOBEC3G confirm – APOBEC3G deaminase inhibitor retest, confirmation, biochemical, fluorescence, single-stranded DNA substrate, single concentration; recombinant A3G ssDNA deaminase, UDG/FAM-TAMRA fluorescence; inhibition, % at 20 µM; 72% of 890 active; shares compounds with APOBEC3G inh;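 active means inhibition reaching a set limit in any replicate at 20 µM, the limit being 80% of the first screen's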
UDG A3G counter – E. coli UDG inhibitors, confirmation, counter-screen for APOBEC3G inhibitor project, biochemical, single concentration, fluorescence, FAM/TAMRA oligo; inhibition, % at 20 µM; UDG counterscreen; 710 tested, under 10 active; shares compounds with APOBEC3G inh;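 active means compounds giving 40% or more inhibition at 20 µM in any one of the three replicates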;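 further: plate controls were DMSO wells with UDG and oligo for no effect and DMSO wells lacking both for full effect; inhibitors lower the FAM signal released by uracil excision and alkaline cleavage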
Target sequence (P12295 whole entry, looked up): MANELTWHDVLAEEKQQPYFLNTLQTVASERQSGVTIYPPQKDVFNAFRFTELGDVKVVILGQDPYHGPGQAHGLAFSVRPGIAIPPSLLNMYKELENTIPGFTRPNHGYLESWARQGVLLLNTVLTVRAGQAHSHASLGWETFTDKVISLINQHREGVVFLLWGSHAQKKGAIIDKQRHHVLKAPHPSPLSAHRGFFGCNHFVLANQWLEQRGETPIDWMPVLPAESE
* hit, by the source's call. A selection: hits, their analogues and other compounds. The true share with any hit is near 2%.

For O=c1c2ccccc2sn1-c1ccccc1 the results were APOBEC3G inh 86.8*, NALP1 yeast inh 8.4, sPLA2-III inh 1.2, CTSL1 counter -3.0, APOBEC3A inh -0.9, APOBEC3G confirm 91.4* and UDG A3G counter -3.7.
`Cc1ccc(/C=N/n2c(-c3ccco3)n[nH]c2=S)s1` gave APOBEC3G inh 40.7*, NALP1 yeast inh 5.1, sPLA2-III inh 17.2, CTSL1 counter 5.2, APOBEC3A inh -6.0, APOBEC3G confirm 74.8* and UDG A3G counter 0.8.
`CCSC1=NC2(CCCCC2)Nc2sc3c(c21)CCCC3` gave APOBEC3G inh 59.5*, NALP1 yeast inh -4.1, sPLA2-III inh -8.4, CTSL1 counter 2.2, APOBEC3A inh 0.6 and APOBEC3G confirm 39.5*.
C[C@H]1COc2cc(N3CCSCC3)ccc2S(=O)(=O)N1C was read as sPLA2-III inh 16.7.
For CC(C)C[C@H](NC(C)(C)C(=O)NC1CCCCC1)C(=O)NCC(c1ccccc1)c1ccccc1 the results were sPLA2-III inh 2.9.
For COC(=O)[C@]12C[C@H](CC(=O)N3CCCC3)C(=O)N(Cc3ccc(Cl)cc3Cl)C1=C[C@H](C(C)(C)C)O[C@@H]2C the results were sPLA2-III inh 4.4.
O=C(Cn1nc(-c2ccccc2)ccc1=O)NCCc1ccc(F)cc1 was read as sPLA2-III inh -1.4.
O=C1C(=O)N(CCO)C(c2ccccc2)/C1=C(\O)c1ccccc1 (centres undefined) was read as APOBEC3G inh -2.8, NALP1 yeast inh 1.7, sPLA2-III inh 15.4, CTSL1 counter 0.6 and APOBEC3A inh -2.6.
`CCOC(=O)c1sc(=S)n(-c2cc(OC)ccc2OC)c1N` gave APOBEC3G inh 59.8*, NALP1 yeast inh 10.7, sPLA2-III inh 12.6, CTSL1 counter -2.5, APOBEC3A inh 3.2 and APOBEC3G confirm 26.8.
Screening Cc1cc(/C=C2/NC(=O)NC2=O)c(C)n1-c1ccccn1 returned APOBEC3G inh -2.1, NALP1 yeast inh 31.7, sPLA2-III inh -1.2, CTSL1 counter 2.1 and APOBEC3A inh -3.3.
`Cc1cc(S(=O)(=O)N(Cc2ccccn2)Cc2ccco2)ccc1-n1cnnn1` gave APOBEC3G inh 50.3*, NALP1 yeast inh -1.6, sPLA2-III inh 1.9, CTSL1 counter -0.4, APOBEC3A inh 1.6 and APOBEC3G confirm 0.7.
Cc1nc2[nH]c(=S)[nH]c2cc1Br was read as APOBEC3G inh 47.1*, NALP1 yeast inh -21.8, sPLA2-III inh 0.9, CTSL1 counter 3.1, APOBEC3A inh -2.2, APOBEC3G confirm 82.5* and UDG A3G counter 1.8.
Screening CC(=O)CC[C@H]1CC[C@]2(CCCN(S(=O)(=O)c3ccccc3)C2)O1 returned sPLA2-III inh 2.4.
Screening O=c1c2cc(F)ccc2sn1-c1ccccc1 returned APOBEC3G inh 85.6*, sPLA2-III inh -2.0, APOBEC3A inh 3.0, APOBEC3G confirm 88.2* and UDG A3G counter -3.1.
Screening O=Cc1ccc(/C=C2\c3ccccc3C(=O)N2c2ccccc2)o1 returned sPLA2-III inh 10.8.
